Data: PubChem BioAssay AID540276 (National Center for Advancing Translational Sciences (NCATS), 2011)
Among all 300,000 compounds or so, about 5,400 (1.8%) were called active. Roughly 28% stayed inconclusive and do not appear here. Shown is part of a subset that was picked to be rich in actives. A number with no mark means an inactive call. Calls follow the shape of the full dose curve; tested in HEK293 cells.

experiment: qHTS for inhibitors of binding or entry into cells for Marburg Virus; details: Marburg virus pseudotyped entry inhibition, cell reporter; series mostly up to 37.8 µM; activity change, negative = inhibition: at the top concentration
% is scaled to controls: 0 for no effect and ±100 for the full control effect; potency is read from the fitted curve at half-maximal effect.

Structure (SMILES)	activity change, negative = inhibition	Potency
COc1ccccc1S(=O)(=O)c1c(C)cc(C)[nH]c1=O	11.3% [at 46.1 µM]	–
CC(C)(C)NC(=O)NC(=O)COC(=O)Cc1ccc(Cl)cc1Cl	-0.511% [at 46.1 µM]	–
CSc1ccc(S(=O)(=O)N2CCC(C(=O)NCc3ccncc3)CC2)cc1	19% [at 46.1 µM]	–
C(=N/Nc1cc(N2CCOCC2)nc(N2CCOCC2)n1)/c1ccccc1	–	2.51 µM (active)
Cc1cc(-c2nnc(SCC(=O)Nc3ccc(F)cc3)n2N)n[nH]1	16.2% [at 46.1 µM]	–
Cc1cccc(CN2CCC(n3nccc3NC(=O)c3ccccc3C)CC2)n1	5.62%	–
O=C(O)c1ccc2c(=O)n3c(nc2c1)/C(=C/c1ccc(OC(F)F)cc1OC(F)F)CC3	14.9% [at 46.1 µM]	–
CC(C)(C)c1ccc(Cn2nnc3c(=O)[nH]c(C4CCCN(C(=O)c5ccco5)C4)nc32)cc1 (stereo not given)	–	10 µM (active)
CCOC(=O)N1CCN(C(=O)C2CCCN(c3ncnc4c3sc3cccc(F)c34)C2)CC1 (stereo not given)	-6.64% [at 46.1 µM]	–
COc1ccc(C(=O)COC(=O)c2c(C)noc2C)cc1Cl	7.27% [at 46.1 µM]	–
O=C(c1cccc(F)c1)N1CCN(c2ccc([N+](=O)[O-])c(N3CCCCC3)c2)CC1	-24%	–
CC(NCC(=O)Nc1ccccc1C(=O)NC1CC1)c1ccccc1Cl (stereo not given)	-20.8%	–
Cc1cnc(NC(=O)CSc2nnc(-c3ccc(Cl)cc3Cl)n2N)s1	0%	–
CC1=NNC(=O)C1CCC(=O)N/N=C(\C)c1ccc(Cl)cc1 (stereo not given)	21% [at 46.1 µM]	–
CCOC(=O)c1ccc(NC(=O)CS(=O)(=O)c2cn(CC)c3ccccc23)cc1	–	8.2 µM (active)
C=CC1=C(C)C2=NC1=CC1=NC(=CC3=NC(=CC4=NC(=C2)C(C)=C4CCC(=O)O)C(CCC(=O)O)=C3C)C(C=C)=C1C	-14.8%	–
COc1ccc(OC[C@H]2CN3[C@@H](CC[C@@H](C)[C@@H]3c3ccc(Br)cc3)C(=O)O2)cc1	-7.49% [at 14.2 µM]	–
Cc1cc(O)cc(O)c1C(=O)Cc1cnn(-c2ccccc2)c1	17.8%	–
O=C(/C=C/c1ccccc1)c1ccoc1	27.8%	–
CCn1cc(C(=O)O)c(=O)c2c1N=C(C)CC2	–	inactive
CCc1ccc2oc(-c3ccc(N)cc3)nc2c1	–	5.17 µM (active)
COc1cc(OC)cc(-c2c(-c3cccs3)c3cc(-c4ccc(OC)cc4F)ccc3n2C)c1	-2.74%	–
CCOC(=O)c1c(-c2cccc(C)c2)csc1NC(=O)c1c(-c2ccccc2)noc1C	–	0.316 µM (active)
COc1ccc(/C=C/c2noc(-c3ccccc3OC(C)=O)n2)cc1	–	11.2 µM (active)
COc1cccc(CNCCc2c[nH]c3ccccc23)c1OCc1ccccc1F	–	7.3 µM (active)
O=C(CC(=O)Nc1ccc(Cl)c(Cl)c1)N/N=C/c1ccc(O)cc1	-16.3%	–
O=C(COC(=O)c1ccccc1)Nc1ccc(Cl)cc1C(=O)c1ccccc1	0.248%	–

Structure (SMILES)	activity change, negative = inhibition	Potency
Cc1ccc(-c2nnc(-c3ccc(NC(=O)c4cccs4)cc3)o2)cc1	–	11.6 µM (active)
Cc1cccc(N2C(=O)C[C@@H](N3CCN(Cc4ccc(Cl)cc4)CC3)C2=O)c1	-3.25%	–
O=C(O)C1C2C=CC(O2)C1C(=O)Nc1ccccn1 (stereo not given)	7.56% [at 46.1 µM]	–
Cc1noc(/C=C/N(C)C)c1S(=O)(=O)N1CCCC(C(=O)Nc2cccc(F)c2)C1 (stereo not given)	-19.2% [at 46.1 µM]	–
COc1ccc(CCn2ccc(O)c(Cc3ccc(Cl)cc3Cl)c2=O)cc1OC	–	3.98 µM (active)
CC(=O)OC1C2(CC3N4C(=O)C5(CO)SSC4(CC31O)C(=O)N5C)OC(C)C(C)(C)C2=O (stereo not given)	–	1.41 µM (active)
Cc1cc(C)nc(N2CCC(C(=O)Nc3ccc4c(c3)OCCO4)CC2)n1	-25.8% [at 46.1 µM]	–
N#Cc1ccc(C(c2nnnn2CCc2ccccc2)N2CCCCCC2)cc1 (stereo not given)	–	20.6 µM (active)
CCOC(=O)c1ccc(N2C(=O)c3n[nH]c(-c4ccco4)c3C2c2ccc(O)cc2)cc1 (stereo not given)	–	11.2 µM (active)
O=S(=O)(Nc1ccc2nc(N3CCOCC3)sc2c1)c1ccccc1	-1.94%	–
COc1ccc(C)cc1N(CC(=O)N1CCCC1)S(=O)(=O)c1ccccc1	4.32% [at 46.1 µM]	–
Cc1ccc(S(=O)(=O)N(C)C2(C)CCS(=O)(=O)C2)cc1 (stereo not given)	-16.6%	–
CCOC(=O)C1=C(c2ccccc2)Nc2ncnn2C1c1ccc(Cl)cc1 (stereo not given)	4.14% [at 46.1 µM]	–
CN(C(=O)CCNC(=O)Cn1ccc2ccccc2c1=O)c1ccc(Br)cc1	23.6% [at 46.1 µM]	–
C/C(=N/OC(=O)c1ccc(Br)cc1)c1ccc(C)cc1	-8.65%	–
O=C(Nc1cnn(Cc2ccc(Cl)cc2)c1)C1CCCC1	2.69%	–
CN(Cc1ccccc1)Cc1ccccc1F	-10.3%	–
Cc1ncc(CC(=O)n2cc(C(=O)c3cc(Cl)ccc3O)cn2)s1	9.14%	–
Cc1cc(S(=O)(=O)Nc2ccc(C(=O)NCC(c3ccco3)N3CCCC3)cc2)ccc1F (stereo not given)	-28% [at 46.1 µM]	–
Oc1ccc(N2CCN(C(=S)NCc3ccccc3)CC2)cc1	–	3.16 µM (active)
CCOc1ccc(-n2c(SCC(=O)Nc3cc(C(=O)O)ccc3Cl)nc3ccccc3c2=O)cc1	21.7% [at 46.1 µM]	–
COc1ccc(C(=O)Nc2ccc(S(=O)(=O)NC(C)C)cc2)cc1	-1.9%	–
O=C(CCNS(=O)(=O)c1ccccc1)NCCCc1ccccc1	1.26%	–
COc1ccc(CC(=O)NC(C)c2ccc(Cl)c(Cl)c2)cc1S(=O)(=O)N1CCOCC1 (stereo not given)	-3.28%	–
CCOc1ccccc1Nc1nnc(SCC(=O)NCC2CCCO2)s1 (stereo not given)	-0.761%	–
O=C(O)c1ccc(S(=O)(=O)c2ccccc2)s1	0.365% [at 46.1 µM]	–
COCCCNCCOCCOc1ccc(Cl)cc1Br	–	11.6 µM (active)

Structure (SMILES)	activity change, negative = inhibition	Potency
Cc1ccc(OCc2nnc(SC3CCc4ccccc4C3=O)n2C)cc1 (stereo not given)	11.2%	–
CC12CCC(=O)N1C(C(=O)NCCN1C(=O)S/C(=C\c3ccccc3F)C1=O)CS2 (stereo not given)	-7.17% [at 46.1 µM]	–
COc1ccc(S(=O)(=O)N2CCC(C(=O)NCc3ccco3)CC2)cc1C	3.65% [at 46.1 µM]	–
CCOc1ccc(NC(=O)CN(C)C(=O)COc2cccc(CC)c2)cc1OCC	15%	–
Cc1oc2ccc(O)c(CN3CCCCC3)c2c1C(=O)Nc1cccc(C(F)(F)F)c1	–	10 µM (active)
CCC(=O)N1CCc2cc(Br)c(S(=O)(=O)NCCN3CCCCC3CC)cc21 (stereo not given)	1.26%	–
O=C(Cc1cccc2ccccc12)Nc1ccc2oc(-c3ccccc3)nc2c1	22.7%	–
COc1ccc(C2(CNC(=O)Cc3ccc(OC)c(OC)c3)CCCC2)cc1	-28.1% [at 46.1 µM]	–
O=C(Nc1ccccc1N1CCN(c2ccccc2)CC1)c1cccc(F)c1	1.52%	–
O=C(NNC(=S)Nc1ccccc1)c1cccc(S(=O)(=O)N2CCOCC2)c1	9.66%	–
Cn1c(CCNS(=O)(=O)c2ccc(F)cc2)nnc1SCc1cccnc1	-1.17% [at 46.1 µM]	–
Cc1cccc(OCC(=O)Nc2ccc(C(=O)O)cc2NC(=O)COc2cccc(C)c2)c1	-5.1%	–
CCOc1cc(/C=N/NC(=O)OC)ccc1OCCSc1ccc(Cl)cc1	-35.7%	–
Cc1ccc(C)c(NC(=O)COC(=O)c2nn(C)c(=O)c3ccccc23)c1	11.2%	–
O=C(c1cc2cc(Br)cc(Br)c2oc1=O)N1CCOCC1	15% [at 46.1 µM]	–
O=C(COC(=O)c1ccc([N+](=O)[O-])cc1Cl)NC(=O)c1ccccc1	11.8%	–
CC(NC(=O)Cn1cc(C(F)(F)F)cc(Cl)c1=O)c1ccccc1 (stereo not given)	12.4% [at 46.1 µM]	–
Cc1ccc(NC(=O)C(C)OC(=O)C2CC3CCCC(C2)C3=O)cc1S(=O)(=O)N1CCOCC1 (stereo not given)	19.8%	–
COc1ccc(Cc2nnc(SCC(=O)Nc3ccc(C)c(C)c3)o2)cc1OC	0.182% [at 46.1 µM]	–
Cc1ccc(OCc2cc(C(=O)N(C)CCn3ccnc3C)no2)cc1C	6.47%	–
CC(=O)OCC(=O)C1(O)CCC2C3CC(C)C4=CC(=O)CCC4(C)C3C(O)CC21C (stereo not given)	-12.6% [at 46.1 µM]	–
O=C(CSc1nc2[nH]ncc2c(=O)n1-c1ccccc1)N1CCCc2ccccc21	4.12%	–
COc1ccccc1NS(=O)(=O)c1ccc(C(=O)N2CCN(c3ccccc3O)CC2)cc1	–	inactive
CC1(C)CC2CC(C)(CN2c2ncnc3ccc(Br)cc23)C1 (stereo not given)	–	6.31 µM (active)
CC(C)OC(=O)c1ccc(NCc2cc(O)ccc2O)cc1Cl	–	2.24 µM (active)
O=C(CN(Cc1ccccc1)C(=O)CCC(=O)Nc1ccccn1)NCCc1ccccc1	0.694% [at 46.1 µM]	–
CCC(=O)Oc1cccc(C(=O)Nc2ccc(-c3nnc(-c4ccco4)o3)cc2)c1	-28.3%	–

Structure (SMILES)	activity change, negative = inhibition	Potency
O=C(CN1CCCCCC1)N1c2ccccc2Sc2ccc(C(F)(F)F)cc21	–	18.3 µM (active)
Cc1cc(=O)oc2c(C)c(OC(C)C(=O)NC3CCN(Cc4ccccc4)CC3)ccc12 (stereo not given)	-7.42% [at 46.1 µM]	–
Cc1ccc(CSCC(=O)N(C)CC(=O)Nc2cccc(F)c2)cc1	-2.21% [at 46.1 µM]	–
O=C(C1C=CC(C(=O)N2CCOCC2)S1)N1CCOCC1 (stereo not given)	19.3% [at 46.1 µM]	–
CCS(=O)(=O)Nc1ccc(C(=O)NCCSc2ccccc2)cc1	3.27%	–
CC(=O)Nc1ccc(S(=O)(=O)NCC(=O)OCC(=O)c2ccc[nH]2)cc1	-2.18%	–
O=C(CN1CCN(c2ccccc2)CC1)Nc1ccc(F)cc1	29.4%	–
COCCn1cnc2c1c(=O)n(Cc1ccc(Br)cc1)c(=O)n2Cc1ccccc1	-16% [at 46.1 µM]	–
CC(=O)Nc1ccc(S(=O)(=O)Nc2ccc(N3CCOCC3)c(F)c2)cc1	-4.97%	–
CCCC(C(=O)OCCN(CC)CC)(c1ccccc1)c1ccccc1	–	10 µM (active)
COc1ccc(-c2nn(-c3ccccc3)cc2/C=N/Nc2ccccn2)cc1OC	–	13 µM (active)
Cc1ccc(C(=O)O)c(NC=O)c1OCc1ccccc1	–	inactive
C#CCOCCOCCOCCNc1nc(N2CCN(C(=O)Cn3cc(CCO)nn3)CC2)nc(N2CCN(C(=O)Cn3cc(CCCN=C(N)N)nn3)CC2)n1	-4.16%	–
O=C(O)c1ccc(N/N=C/c2cn(-c3ccccc3)nc2-c2cccs2)cc1	–	4.47 µM (active)
Cc1nn(-c2ccccc2)c(C)c1NC(=O)COC(=O)Cc1ccccc1	-0.499%	–
CCc1cccc(C)c1NC(=S)N(CCCN1CCN(C)CC1)Cc1cccs1	–	10 µM (active)
Cc1nc(-c2ccc(F)cc2)c(CC(=O)Nc2cc(S(=O)(=O)N3CCCCC3)ccc2C)s1	-29.3% [at 46.1 µM]	–
CC(NC(=O)c1cccc(S(=O)(=O)N2CCc3ccccc3C2)c1)c1ccco1 (stereo not given)	-28.7%	–
COc1ccc(Br)cc1CN(C)C(=O)C1CC(=O)N(C2CCCC2)C1 (stereo not given)	-19.1%	–
COc1ccc(/C=C/C(=O)Nc2ccc(C34CC5CC(CC(O)(C5)C3)C4)cc2)cc1OC	–	6.51 µM (active)
CNN/C(N=Cc1ccc([N+](=O)[O-])s1)=N\S(=O)(=O)c1cc(C)c(Cl)cc1SCc1ccccc1	-8.61%	–
O=C(Nc1nnc(-c2ccccc2)o1)c1cccc(S(=O)(=O)N2CCOCC2)c1	–	12.6 µM (active)
CC(=O)NC1(c2ccc(F)cc2)CCN(C(=O)c2c(F)cccc2F)CC1	28%	–
CCN(CC)S(=O)(=O)c1ccc(CNC(=O)CN2C(=O)NC3(CCc4ccccc43)C2=O)cc1 (stereo not given)	5.63%	–
